A number with no mark means an inactive call. Records with an inconclusive call do not appear. A call without a number means that no potency is given here. Active and inactive are the calls of the source. Unless noted, the call rests on the fitted dose curve; in most records, active means well fitted curve in the direction sought with a large enough effect; inconclusive means small, poorly fitted or top-dose-only effect, or another doubt; inactive means no such curve, though single readings can be large; an effect the other way counts as inactive or inconclusive.
Columns and labels:
[1] = Cellular Toxicity (caspase-3) SHSY5Y (AID 657)
Procedure, shortened: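 Cells plated and incubated 5 h at 37 °C, dosed over a concentration range, incubated 16 h, then given Caspase-Glo 3/7 reagent for 1 h at room temperature before luminescence reading. Staurosporine (10 uM) defined full stimulation.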

[2] = Cellular Toxicity (caspase-3) SK-N-SH (AID 661)
Procedure, shortened: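 Human neuroblastoma SK-N-SH, 1500 cells/well, 5 hr pre-incubation, then compound 16 hr, 37 °C. Caspase-Glo 3/7 reagent, 1 hr RT, luminescence. Norm. to DMSO/10 uM staurosporine; Hill-fit AC50.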

[3] = Cell Viability - LYMP2-005 (AID 967); further: potency means the concentration at half of the fitted maximal effect
Procedure, shortened: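 qHTS viability screen in LYMP2-005 cells: 24 h at 37 C with compound, ATP luminescence via CellTiter-Glo, AC50 from Hill curves.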

[4] = Cell Viability - LYMP2-017 (AID 972);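 further: cells exposed to compound for 24 hours at 37 °C; nearly all actives have a fitted effect of over 55% in size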; further: potency means the concentration at half of the fitted maximal effect
Procedure, shortened: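 2500 cells/well, 5 h 37 C; cpd 24 h 37 C in complete medium; CellTiter-Glo, 30 min RT; luminescence (ATP). AC50 via Hill fit, qHTS.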

[5] = Cell Viability - LYMP2-021 (AID 974);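 further: compound exposure lasts 24 hours at 37 °C; nearly all actives have a fitted effect of over 55% in size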; further: potency means the concentration at half of the fitted maximal effect
Procedure, shortened: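 Plate 2500 lymphoblastoid cells per well and incubate 5 hr at 37 C. Add compounds over a concentration range and incubate 24 hr at 37 C. Add CellTiter-Glo, wait 30 min at room temperature, read luminescence.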

[6] = Cell Viability - LYMP2-023 (AID 975);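 further: cells exposed to compound for 24 hours at 37 °C; nearly all actives have a fitted effect of over 55% in size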; further: potency means the concentration at half of the fitted maximal effect
Procedure, shortened: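 2500 cells/well, 5 hr 37 C; cpd 24 hr 37 C; CellTiter-Glo, 30 min RT; luminescence. qHTS conc-response, Hill fit -> AC50. Pos ctrl tetraoctylammonium bromide.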

[7] = Cell Viability - LYMP2-007 (AID 979);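 further: cells exposed to compound for 24 h before reading; nearly all actives have a fitted effect of over 60% in size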; further: potency means the concentration at half of the fitted maximal effect
Procedure, shortened: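 Luminescent ATP signal (CellTiter-Glo) serves as the viability read-out after 24 hr compound treatment of lymphoblastoid cells in complete medium at 37 C. Concentration-response data were fitted to the Hill equation to give AC50 values.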

[8] = Cell Viability - LYMP1-002 - Assay at 40 hr (AID 994); further: nearly all actives have a fitted effect of over 60% in size; further: potency means the concentration at half of the fitted maximal effect
Procedure, shortened: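 Luminescent ATP signal served as the viability readout, with decreases taken as toxicity. Cells were treated with compounds across a concentration range for 40 hours at 37 C, and AC50 values came from standard Hill modeling.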

[9] = qHTS assay for small molecule disruptors of the mitochondrial membrane potential - 5 hr assay (AID 651755; calls by dose curve; further: nearly all actives have a fitted effect of over 40% in size)
Procedure, shortened: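 HepG2 cells (2,000/well), attached overnight, exposed to compound 5 hr at 37C, then Mito-MPS dye 30 min. Fluorescence read for monomers (490/535 nm) and aggregates (540/590 nm).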

[10] = qHTS assay for small molecule agonists of the antioxidant response element (ARE) signaling pathway measured by Nrf2-dependant transcriptional activity (AID 720636; active means well fitted curve in the direction sought with a large enough effect in the repeat runs; an effect the other way counts as inactive or inconclusive; further: potency means the concentration at half of the fitted maximal effect)
Procedure, shortened: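 ARE-luc HepG2 cells carrying an Nrf2-responsive luciferase reporter, in medium with 1% dialyzed FBS, exposed to compound for 16 hr at 37 C, 5% CO2. Luminescence read 30 min after ONE-Glo addition.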

[11] = qHTS assay for small molecule antagonists of the retinoid-related orphan receptor gamma (ROR-gamma) signaling pathway - cell viability counter screen (AID 720652; active means well fitted curve in the direction sought with a large enough effect in the repeat runs; an effect the other way counts as inactive or inconclusive;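 further: compound exposure lasted 16 hr before ATP read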; further: potency means the concentration at half of the fitted maximal effect)
Procedure, shortened: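 Luminescence from CellTiter-Glo after 30 min at room temperature reported cellular ATP as the cytotoxicity measure. Cells were the CHO reporter line with doxycycline-induced ROR-gamma expression, exposed to compound for 16 hr at 37 C.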

[12] = MultiTox-Fluor Cytotoxicity Assay - LYMP1-003 - Dead Cells (AID 961); further: nearly all actives have a fitted effect of over 70% in size; further: potency means the concentration at half of the fitted maximal effect
Procedure, shortened: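 LYMP1-003 human lymphoblastoid cells (2500/well) exposed to compound 16 h at 37 C in complete medium; dead-cell protease read with bis-AAF-R110 fluorescence (Ex/Em 485/520) after 60 min at room temperature. Normalized to DMSO and 15 uM tetraoctylammonium bromide; AC50 from Hill fit.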

[13] = Cell Viability - LYMP2-011 (AID 969);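 further: cells exposed to compound for 24 hours; nearly all actives have a fitted effect of over 60% in size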; further: potency means the concentration at half of the fitted maximal effect
Procedure, shortened: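 2500 cells/well, 5 hr 37 C; compound added, 24 hr 37 C; CellTiter-Glo 30 min RT; luminescence. qHTS concentration-response, Hill-equation AC50. Tetraoctylammonium bromide positive control.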

[14] = Cell Viability - LYMP2-012 (AID 982);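 further: cellular ATP by luciferase luminescence where a drop means cytotoxicity; cells exposed to compound for one day before reading; nearly all actives have a fitted effect of over 55% in size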; further: potency means the concentration at half of the fitted maximal effect
[15] = Cell Viability - LYMP2-020 (AID 986); further: nearly all actives have a fitted effect of over 55% in size; further: potency means the concentration at half of the fitted maximal effect
Procedure, shortened: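 Luminescent ATP signal (CellTiter-Glo, 30 min at room temperature) is the read-out after 24 h compound treatment of lymphoblastoid cells at 37 C. AC50 values come from Hill-equation fits across concentrations.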

[16] = biological target: Voltage-gated inwardly rectifying potassium channel KCNH2 (Homo sapiens) (UniProt Q12809); assay: qHTS Assay for Small Molecule Inhibitors of the Human hERG Channel Activity (AID 588834);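 further: lower thallium flux fluorescence means stronger hERG block; nearly all actives have a fitted effect of over 50% in size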; further: potency means the concentration at half of the fitted maximal effect
Procedure, shortened: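 Measured: FluxOR fluorescence after thallium stimulation in U2OS cells transduced with hERG by baculovirus. Compounds pre-incubated around 10 min; medium Opti-MEM with 2% FCS. AC50 from Hill equation.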

[17] = qHTS assay for small molecule activators of the p53 signaling pathway (AID 651743; active means well fitted activation curve with a large enough effect in the signal ratio, not every such curve was filed as active; the % refers to the signal ratio; further: series mostly up to about 92 µM); details: HCT-116 p53RE-bla, beta-lactamase FRET ratio, 16 h; activation: hits give high values
Procedure, shortened: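 p53RE-bla HCT-116 cells carrying a beta-lactamase reporter under p53 response elements were exposed to compounds for 16 hours at 37 C. Reporter activity read as fluorescence after 2 hours at room temperature with LiveBLAzer B/G FRET substrate.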

[18] = biological target: Mitogen-activated protein kinase 10 (Mus musculus) (UniProt Q61831); assay: JNK3 AlphaScreen Assay (AID 530; active means well fitted curve in either direction with a large enough effect, not every such curve was filed as active;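 further: kinase came from lysate of stimulated human HepG2 cells; signal reports phosphorylation of biotinylated GST-cJun 1-79 at Ser73 with 10 µM ATP; series mostly up to about 57 µM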)
Procedure, shortened: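 Pre-activated (IL-1β/TNFα) JNK3 in HepG2 lysates phosphorylates biotin-GST-cJun(1-79), 10 uM ATP; anti-phospho-cJun(Ser73) AlphaScreen read at room temperature, pH 7.6 Tris buffer. Compounds pre-incubated 15 min as titrations.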

[19] = qHTS assay for cell viability of the p53RE-bla HCT-116 cell line (AID 743292); further: nearly all actives have a fitted effect of over 55% in size; further: potency means the concentration at half of the fitted maximal effect
Procedure, shortened: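 CellSensor p53RE-bla HCT-116 cells (4,000/well) pre-incubated 5 h at 37 C, then exposed to compounds in DMSO for 16 h at 37 C. Viability read as ATP content by CellTiter-Glo luminescence after 30 min at room temperature.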

[20] = Cell Viability - LYMP2-009 (AID 968); further: nearly all actives have a fitted effect of over 55% in size; further: potency means the concentration at half of the fitted maximal effect

Voltage-gated inwardly rectifying potassium channel KCNH2 (Homo sapiens), sequence (Q12809 whole entry, looked up): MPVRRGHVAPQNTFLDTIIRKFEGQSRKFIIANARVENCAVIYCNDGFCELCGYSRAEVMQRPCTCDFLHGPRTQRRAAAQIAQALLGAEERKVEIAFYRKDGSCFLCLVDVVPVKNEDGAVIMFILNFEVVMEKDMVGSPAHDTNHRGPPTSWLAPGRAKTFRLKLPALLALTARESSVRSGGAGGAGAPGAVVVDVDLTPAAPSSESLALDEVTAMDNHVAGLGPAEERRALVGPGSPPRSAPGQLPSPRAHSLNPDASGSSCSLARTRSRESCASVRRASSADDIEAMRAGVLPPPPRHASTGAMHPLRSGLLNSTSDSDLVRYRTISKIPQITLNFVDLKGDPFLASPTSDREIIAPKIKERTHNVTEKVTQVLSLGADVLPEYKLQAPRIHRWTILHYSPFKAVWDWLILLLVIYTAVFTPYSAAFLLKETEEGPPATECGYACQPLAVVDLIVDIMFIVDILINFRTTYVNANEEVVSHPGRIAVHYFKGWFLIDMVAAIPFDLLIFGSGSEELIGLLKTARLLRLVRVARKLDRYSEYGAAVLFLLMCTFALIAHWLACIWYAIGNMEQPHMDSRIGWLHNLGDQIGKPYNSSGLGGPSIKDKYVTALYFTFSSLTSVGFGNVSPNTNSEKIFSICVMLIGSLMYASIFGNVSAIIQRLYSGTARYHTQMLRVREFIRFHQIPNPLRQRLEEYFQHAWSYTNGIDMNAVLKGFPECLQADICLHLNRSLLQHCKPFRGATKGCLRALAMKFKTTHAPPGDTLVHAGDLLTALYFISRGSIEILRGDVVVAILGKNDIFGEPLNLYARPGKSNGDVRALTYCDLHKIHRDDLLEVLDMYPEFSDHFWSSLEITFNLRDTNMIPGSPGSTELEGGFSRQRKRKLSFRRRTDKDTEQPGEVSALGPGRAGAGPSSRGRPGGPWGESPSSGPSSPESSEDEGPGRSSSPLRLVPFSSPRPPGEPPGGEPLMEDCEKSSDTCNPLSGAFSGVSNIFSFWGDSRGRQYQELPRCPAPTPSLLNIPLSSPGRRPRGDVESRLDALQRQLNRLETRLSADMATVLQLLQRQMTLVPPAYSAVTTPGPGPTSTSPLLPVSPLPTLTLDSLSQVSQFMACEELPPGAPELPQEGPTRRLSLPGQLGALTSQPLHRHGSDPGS

| Compound | Potency [1] | outcome [2] | Potency [3] | Potency [4] | Potency [5] | Potency [6] | Potency [7] | Potency [8] | Potency [9] | Potency [10] | Potency [11] | Potency [12] | Potency [13] | Potency [14] | Potency [15] | Potency [16] | activation [17] [%] | outcome [18] | Potency [19] | Potency [20] |
| --- | --- | --- | --- | --- | --- | --- | --- | --- | --- | --- | --- | --- | --- | --- | --- | --- | --- | --- | --- | --- |
| CC(=O)[O-].CC(=O)[O-].O.O.[Cd+2] | inactive | inactive | 31.6 µM (active) | inactive | 50.1 µM (active) | inactive | 39.8 µM (active) | inactive | inactive | 841 nM (active) | 8.41 µM (active) | – | – | – | – | – | – | – | – | – |
| CC(C)CC(C)Nc1ccc(Nc2ccccc2)cc1 (stereo not drawn) | inactive | inactive | 31.6 µM (active) | 50.1 µM (active) | 50.1 µM (active) | 50.1 µM (active) | 39.8 µM (active) | 31.6 µM (active) | – | – | 59.6 µM (active) | 50.1 µM (active) | 50.1 µM (active) | 39.8 µM (active) | 39.8 µM (active) | 20 µM (active) | – | – | – | – |
| Cc1ccc(O)cc1C | – | – | – | – | – | – | – | – | – | inactive | – | – | – | – | – | – | -0.374 | – | – | – |
| [Cd+2].[Cl-].[Cl-] | inactive | inactive | – | – | – | – | 39.8 µM (active) | – | inactive | 841 nM (active) | 21.1 µM (active) | – | – | – | – | – | -8.9 | inactive | inactive | – |
| Nc1ccccc1C(=O)OCCc1ccccc1 | inactive | inactive | inactive | inactive | inactive | inactive | inactive | inactive | inactive | – | inactive | inactive | inactive | inactive | inactive | – | -0.792 | – | inactive | inactive |
| O=C(CCl)c1ccccc1 | inactive | inactive | 10 µM (active) | 10 µM (active) | 10 µM (active) | 12.6 µM (active) | 10 µM (active) | inactive | inactive | inactive | 29.8 µM (active) | 31.6 µM (active) | 12.6 µM (active) | 10 µM (active) | 7.94 µM (active) | inactive | 2.08 | – | inactive | 10 µM (active) |
| OC(c1ccc(Cl)cc1)(c1ccc(Cl)cc1)C(Cl)(Cl)Cl | inactive | – | inactive | inactive | inactive | inactive | inactive | inactive | inactive | inactive | – | inactive | inactive | inactive | inactive | 39.8 µM (active) | – | – | 50.1 µM (active) | inactive |

Reference: PubChem BioAssay (NCATS)
